Measured values as given in PubChem BioAssay (NCATS).
Records with an inconclusive call do not appear. Active and inactive are the calls of the source. The call rests on the fitted dose curve; in most records, active means well fitted curve in the direction sought with a large enough effect; inconclusive means small, poorly fitted or top-dose-only effect, or another doubt; inactive means no such curve, though single readings can be large; an effect the other way counts as inactive or inconclusive. Where a SMILES comes first, the peptide text is derived from it. The star is where a group is joined. βNA = c1ccc2cc(N*)ccc2c1; Cbz = O=C(OCc1ccccc1)*

What was measured:
[1] = NCATS anti-infectives library activity on HEK293 viability as a counter-qHTS vs the C. elegans viability qHTS (AID 1745854); further: on the % scale 0 is the no-effect control and ±100 the full control effect
Procedure, shortened: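 HEK293 cells, 1500 per well, exposed 24 hr at 37C in 5% CO2 to compounds in a 1:5 titration, up to 41.7 uM final. Viability read as CellTiter-Glo luminescence after 10 min at room temperature.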

[2] = molecular target: Glutathione peroxidase 1 (Homo sapiens) (UniProt P07203); experiment: Primary qHTS Assay for Inhibitors of Recombinant Selenoprotein Glutathione Peroxidase 1 (GPX1) (AID 1845191); further: nearly all actives have a fitted effect of over 65% in size
Glutathione peroxidase 1 (Homo sapiens), sequence (P07203 whole entry, looked up): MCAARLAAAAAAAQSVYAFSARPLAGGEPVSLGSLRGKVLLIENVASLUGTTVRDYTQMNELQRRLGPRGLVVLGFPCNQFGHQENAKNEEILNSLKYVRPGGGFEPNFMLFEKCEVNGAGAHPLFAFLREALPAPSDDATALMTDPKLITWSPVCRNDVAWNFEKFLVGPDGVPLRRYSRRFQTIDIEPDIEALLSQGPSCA
Procedure, shortened: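 Recombinant GPX1 (10 nM final) was preincubated with compound for 30 min at room temperature, then reacted with 1 mM GSH, 0.5 mM CHP, 0.5 mM NADPH and 100 nM glutathione reductase; NADPH fluorescence (340/450 nm) was read at 0 and 15 min.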

[3] = molecular target: Phospholipid hydroperoxide glutathione peroxidase GPX4 (Homo sapiens) (UniProt P36969); experiment: Primary qHTS Assay for Inhibitors of Recombinant Selenoprotein Glutathione Peroxidase 4 (GPX4) (AID 1845192); further: nearly all actives have a fitted effect of over 65% in size
Phospholipid hydroperoxide glutathione peroxidase GPX4 (Homo sapiens), sequence (P36969 whole entry, looked up): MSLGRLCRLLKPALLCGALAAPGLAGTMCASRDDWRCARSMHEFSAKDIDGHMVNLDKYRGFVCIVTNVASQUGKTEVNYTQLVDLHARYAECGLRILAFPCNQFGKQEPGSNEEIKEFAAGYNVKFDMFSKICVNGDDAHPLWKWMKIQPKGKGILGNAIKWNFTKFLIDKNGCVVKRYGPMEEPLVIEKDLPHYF
Procedure, shortened: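 GR-coupled readout: 100 nM GR, 1 mM GSH, 0.5 mM NADPH; NADPH fluorescence (ex 340/em 450 nm) read at t=0 and after 15 min RT. GPX4 200 nM, preincubated 30 min with compound; substrate 0.5 mM CHP.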

[4] = molecular target: Luciferin 4-monooxygenase (Photinus pyralis) (UniProt P08659); experiment: Primary firefly luciferase (FLuc) qHTS assay for identification of artifact compounds. (AID 1845220); further: nearly all actives have a fitted effect of over 60% in size;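 on activity change, negative = inhibition: series mostly up to about 54 µM; plate controls were DMSO vehicle for no effect and no enzyme for full effect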
Procedure, shortened: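 In this counter-screen for luciferase artifacts, test compounds met substrate (10 uM each luciferin and ATP) before 10 nM enzyme started the reaction. Light output was measured 5 min later.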

[5] = Primary fluorescence-based thiol-reactive (MSTI) qHTS assay for identification of artifact compounds. (AID 1845221); further: nearly all actives have a fitted effect of over 65% in size; further: potency means the concentration at half of the fitted maximal effect;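 on activity change, negative = thiol reactive: series mostly up to about 54 µM; thiol-reactive compounds lower the probe fluorescence signal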
Procedure, shortened: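 A multi-concentration qHTS design tested compounds against 4 uM MSTI, pH 7.4 phosphate-buffered saline. Plates were protected from light for 1 h at room temperature before imaging fluorescence.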

[6] = tested on: Nanoluciferase (engineered Oplophorus gracilirostris luciferase); experiment: Primary Nanoluciferase (NLuc) qHTS assay for identification of artifact compounds. (AID 1845222);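 further: NLuc secreted into diluted conditioned medium of S16 cells; series mostly up to about 54 µM; 0% = DMSO and -100% = no enzyme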
Procedure, shortened: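 Using secreted nanoluciferase in S16 culture medium (0.22 um filtered, 1:55 dilution), compounds were preincubated 15 min at RT. Signal was generated with Nano-Glo reagent (1:100) over 5 min.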

[7] = Primary redox qHTS assay for identification of artifact compounds. (AID 1845223);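 further: 0% = DMSO and 100% = reference compound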
Procedure, shortened: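 Amplex Red (25 uM) and HRP (250 mU/mL) in HBSS, with compounds for 15 min, then 250 uM DTT for 30 min, room temperature, dark. Fluorescence 525/598 nm read; normalized to DMSO and 10 uM DA3003; Hill fit.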

[8] = Viability counterscreen for antagonist of constitutive androstane receptor (CAR) against the NCATS DSHEA and TCM libraries (AID 1794837);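 further: compound exposure lasted 24 h before viability reading; 0% is about no effect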
Procedure, shortened: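 Cells: HepG2 line carrying CYP2B6 reporter and hCAR, seeded and attached 5 h. Then pin-transferred test substances plus agonist CITCO at 48 uM final; 24 h incubation; fluorogenic viability reagent, 1 h.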

[9] = Viability counterscreen for agonist of constitutive androstane receptor (CAR) against the NCATS DSHEA and TCM libraries (AID 1794838);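 further: HepG2 cells with CYP2B6 reporter and hCAR plus 0.75 µM PK11195 antagonist; 0% is about no effect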
Procedure, shortened: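 Cell health was measured as CellTiter-Fluor signal in HepG2-CYP2B6-hCAR cells treated for 24 h with substances alongside the hCAR antagonist PK11195 (0.75 uM final).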

[10] = molecular target: Nuclear receptor subfamily 1 group I member 3 (Homo sapiens) (UniProt Q14994); experiment: Primary qHTS for agonist of constitutive androstane receptor (CAR) against the NCATS DSHEA and TCM libraries (AID 1794839);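 further: HepG2 cells expressing human CAR with a CYP2B6 reporter plus PK11195 antagonist; luciferase reporter luminescence read with ONE-Glo; 0% is about no effect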
Nuclear receptor subfamily 1 group I member 3 (Homo sapiens), sequence (Q14994 whole entry, looked up): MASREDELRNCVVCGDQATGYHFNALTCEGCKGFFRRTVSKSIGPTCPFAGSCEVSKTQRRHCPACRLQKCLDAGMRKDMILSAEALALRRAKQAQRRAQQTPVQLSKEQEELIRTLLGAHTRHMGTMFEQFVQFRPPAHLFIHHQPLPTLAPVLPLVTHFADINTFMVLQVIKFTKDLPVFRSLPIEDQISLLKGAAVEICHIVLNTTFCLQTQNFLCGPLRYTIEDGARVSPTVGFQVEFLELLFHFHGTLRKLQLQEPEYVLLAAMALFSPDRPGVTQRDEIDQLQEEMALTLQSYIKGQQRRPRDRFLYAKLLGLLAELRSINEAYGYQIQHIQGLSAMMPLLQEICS
Procedure, shortened: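 qHTS, agonist mode: HepG2-CYP2B6-hCAR, 2,500 cells/well, 5 h attach; cpds + PK11195 0.75 µM final; 24 h, 37 °C, 5% CO2. Readouts: CellTiter-Fluor (405/540 nm), then ONE-Glo luminescence.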

[11] = HepG2 viability counterscreen (readout 2: ATP content) against the NCATS DSHEA and TCM libraries (AID 1794840); further: 0% is about no effect
Procedure, shortened: (§1)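 Same wells read twice: first fluorescence from cleaved GF-AFC substrate (25 uM final, 30 min, 37C) for live-cell protease, then CellTiter-Glo luminescence after 30 min at room temperature for ATP. HepG2 cells were exposed ~24 h to substances.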

[12] = HepG2 viability counterscreen (readout 1: protease activity) against the NCATS DSHEA and TCM libraries (AID 1794841);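 further: cells exposed to compounds for about 24 h before the protease read; 0% is about no effect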
Procedure, shortened: as §1

[13] = molecular target: Cytochrome P450 3A4 (Homo sapiens) (UniProt P08684); experiment: qHTS for inhibitors of CYP3A4 against the NCATS DSHEA and TCM libraries (AID 1919971);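 further: on the % scale 0 is the no-effect control and ±100 the full control effect; inhibition lowers luminescence from luciferin made by CYP3A4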
Cytochrome P450 3A4 (Homo sapiens), sequence (P08684 whole entry, looked up): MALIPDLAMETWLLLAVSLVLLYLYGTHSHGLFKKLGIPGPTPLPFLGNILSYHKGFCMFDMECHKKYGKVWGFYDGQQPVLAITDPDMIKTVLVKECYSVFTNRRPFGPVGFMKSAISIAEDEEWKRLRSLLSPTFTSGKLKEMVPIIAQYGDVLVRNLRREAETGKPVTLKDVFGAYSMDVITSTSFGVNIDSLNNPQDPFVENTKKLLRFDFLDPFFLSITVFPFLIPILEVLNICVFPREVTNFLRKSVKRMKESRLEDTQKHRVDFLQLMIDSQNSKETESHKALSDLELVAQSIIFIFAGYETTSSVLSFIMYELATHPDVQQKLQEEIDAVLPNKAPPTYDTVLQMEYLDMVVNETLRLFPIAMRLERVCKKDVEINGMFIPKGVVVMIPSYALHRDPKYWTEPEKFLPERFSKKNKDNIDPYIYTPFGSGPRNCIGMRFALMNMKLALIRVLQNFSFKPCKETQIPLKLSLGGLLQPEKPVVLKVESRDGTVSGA
Procedure, shortened: (§2)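 Luminescent P450-Glo readout. Enzyme plus pro-luciferin substrate in manufacturer buffer (typically 100 mM KPO4); 15 min RT preincubation; 1x NADPH regenerating system, 30-45 min RT in the dark; detection reagent 30 min.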

[14] = molecular target: Cytochrome P450 2D6 (Homo sapiens) (UniProt P10635); experiment: qHTS for inhibitors of CYP2D6 against the NCATS DSHEA and TCM libraries (AID 1919972); further: on the % scale 0 is the no-effect control and ±100 the full control effect
Cytochrome P450 2D6 (Homo sapiens), sequence (P10635 whole entry, looked up): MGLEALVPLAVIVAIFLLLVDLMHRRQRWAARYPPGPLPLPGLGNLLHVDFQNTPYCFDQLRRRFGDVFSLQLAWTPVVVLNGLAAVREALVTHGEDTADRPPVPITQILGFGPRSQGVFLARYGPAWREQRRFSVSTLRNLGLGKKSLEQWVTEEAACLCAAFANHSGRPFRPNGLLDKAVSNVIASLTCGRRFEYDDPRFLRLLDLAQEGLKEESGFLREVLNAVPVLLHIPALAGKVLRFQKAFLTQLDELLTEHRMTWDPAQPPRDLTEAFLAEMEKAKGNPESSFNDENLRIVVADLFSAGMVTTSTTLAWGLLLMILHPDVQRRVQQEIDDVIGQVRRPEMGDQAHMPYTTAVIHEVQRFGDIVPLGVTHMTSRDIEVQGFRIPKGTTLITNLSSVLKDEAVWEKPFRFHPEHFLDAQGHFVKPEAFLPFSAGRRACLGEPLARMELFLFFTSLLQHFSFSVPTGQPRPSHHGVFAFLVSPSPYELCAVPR
Procedure, shortened: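 Steps: enzyme plus luciferin substrate dispensed; test substances pinned; 15 min RT; 1x NADPH regenerating solution added, 30–45 min RT protected from light; detection reagent, 30 min RT; luminescence measured. Minus-enzyme wells as background.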

[15] = molecular target: Cytochrome P450 2C9 (Homo sapiens) (UniProt P11712); experiment: qHTS for inhibitors of CYP2C9 against the NCATS DSHEA and TCM libraries (AID 1919973);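 further: luminogenic pro-luciferin CYP2C9 substrate turned into luciferin with NADPH regeneration; series mostly up to about 34 µM; on the % scale 0 is the no-effect control and ±100 the full control effect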
Cytochrome P450 2C9 (Homo sapiens), sequence (P11712 whole entry, looked up): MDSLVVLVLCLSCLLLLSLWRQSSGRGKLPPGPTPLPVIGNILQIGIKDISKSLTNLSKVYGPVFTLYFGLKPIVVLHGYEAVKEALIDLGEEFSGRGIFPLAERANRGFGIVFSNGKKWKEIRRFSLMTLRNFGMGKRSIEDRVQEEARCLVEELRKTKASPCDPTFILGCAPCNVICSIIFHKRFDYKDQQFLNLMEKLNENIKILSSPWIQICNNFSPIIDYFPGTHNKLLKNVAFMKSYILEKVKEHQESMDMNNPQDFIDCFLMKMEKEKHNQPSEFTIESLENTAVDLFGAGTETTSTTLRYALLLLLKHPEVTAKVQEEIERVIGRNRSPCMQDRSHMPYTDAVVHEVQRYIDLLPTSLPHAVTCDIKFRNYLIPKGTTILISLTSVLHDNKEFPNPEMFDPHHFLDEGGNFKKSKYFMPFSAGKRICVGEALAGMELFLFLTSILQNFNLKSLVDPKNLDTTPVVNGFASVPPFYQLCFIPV
Procedure, shortened: as §2

[16] = molecular target: Cytochrome P450 2C19 (Homo sapiens) (UniProt P33261); experiment: qHTS for inhibitors of CYP2C19 against the NCATS DSHEA and TCM libraries (AID 1919974);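 further: luminescence from luciferin released by CYP2C19 oxidation of a pro-luciferin substrate; on the % scale 0 is the no-effect control and ±100 the full control effect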
Cytochrome P450 2C19 (Homo sapiens), sequence (P33261 whole entry, looked up): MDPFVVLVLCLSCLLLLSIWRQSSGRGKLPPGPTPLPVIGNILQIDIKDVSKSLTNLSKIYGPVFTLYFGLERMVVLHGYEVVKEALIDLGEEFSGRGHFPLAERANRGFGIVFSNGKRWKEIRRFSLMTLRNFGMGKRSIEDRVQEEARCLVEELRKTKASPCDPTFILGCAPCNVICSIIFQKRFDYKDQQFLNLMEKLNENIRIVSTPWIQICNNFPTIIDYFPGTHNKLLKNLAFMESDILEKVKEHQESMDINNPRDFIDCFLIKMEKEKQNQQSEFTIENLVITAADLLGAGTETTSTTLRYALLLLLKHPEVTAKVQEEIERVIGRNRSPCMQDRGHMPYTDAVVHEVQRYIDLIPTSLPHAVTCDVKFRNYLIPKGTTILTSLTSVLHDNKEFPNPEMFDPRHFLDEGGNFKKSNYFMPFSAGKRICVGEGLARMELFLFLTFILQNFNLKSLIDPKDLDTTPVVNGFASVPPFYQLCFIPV
Procedure, shortened: as §2

[17] = KB-3-1 P-gp reporter qHTS against the NCATS DSHEA and TCM libraries (AID 1919975); further: 0% is about no effect
Procedure, shortened: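 KB-3-1 parental line, 1536-well qHTS: cells seeded, ~4 h attachment, pintool compound addition, ~72 h at 37C, then CellTiter-Glo, 30 min RT, luminescence. Concentration-response format.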

[18] = molecular target: Cytochrome P450 1A2 (Homo sapiens) (UniProt P05177); experiment: qHTS for inhibitors of CYPIA2 against the NCATS DSHEA and TCM libraries (AID 1919976)
Cytochrome P450 1A2 (Homo sapiens), sequence (P05177 whole entry, looked up): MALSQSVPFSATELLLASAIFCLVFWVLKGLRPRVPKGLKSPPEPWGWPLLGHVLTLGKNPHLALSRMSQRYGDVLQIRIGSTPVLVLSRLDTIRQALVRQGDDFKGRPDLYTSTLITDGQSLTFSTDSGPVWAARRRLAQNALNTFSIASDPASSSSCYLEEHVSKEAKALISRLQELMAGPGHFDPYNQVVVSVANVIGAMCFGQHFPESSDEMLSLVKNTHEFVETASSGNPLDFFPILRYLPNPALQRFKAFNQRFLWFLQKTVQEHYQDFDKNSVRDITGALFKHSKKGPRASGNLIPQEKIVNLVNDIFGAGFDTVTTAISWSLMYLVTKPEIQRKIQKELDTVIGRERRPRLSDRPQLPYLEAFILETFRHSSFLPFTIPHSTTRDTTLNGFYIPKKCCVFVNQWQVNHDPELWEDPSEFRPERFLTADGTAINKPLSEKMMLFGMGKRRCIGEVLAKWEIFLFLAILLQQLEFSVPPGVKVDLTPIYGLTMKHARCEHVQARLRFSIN
Procedure, shortened: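 Human CYP1A2 with its pro-luciferin substrate in supplier buffer (typically 100 mM KPO4) was pre-incubated with compounds 15 min at RT. Reaction was started with 1x NADPH regeneration solution and run 30-45 min at RT in the dark, then luminescence was read after P450-Glo detection reagent (30 min RT).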

[19] = qHTS Counterscreen for compound interference against the NCATS DSHEA and TCM libraries (AID 1919978); conditions: firefly luciferase detection reagent interference, luminescence;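 further: compounds preincubated with 1 µM D-luciferin or buffer before detection reagent; % of control where 0% means no effect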
Procedure, shortened: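 Compounds, titrated from 19.5 nM to 39.8 uM final, were pinned onto 1 uM D-luciferin or plain 100 mM potassium phosphate. After 15 min at room temperature, luciferin detection reagent was added for 30 min before the luminescence read.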

COc1cccc2c1c(O)c(C(=O)N(C)c1ccc(C(F)(F)F)cc1)c(=O)n2C
inactive: outcome [1] | Potency [2] | Potency [3] | Potency [4] | Potency [5] | Potency [6] | Potency [7]

Cc1cc(OCCN2CCOCC2)nn1-c1ccc2ccccc2c1
inactive: outcome [1] | Potency [2] | Potency [3] | Potency [4] | Potency [5] | Potency [6]

CC(C)[C@@H](C(=O)O)N1Cc2c(cc(O)c3c2O[C@]2(C3)[C@H](C)CCC3C(C)(C)[C@H](O)[C@H](O)C[C@@]32C)C1=O (stereo partly specified)
inactive: Potency [2] | Potency [3] | Potency [4] | Potency [5]

CCCCOc1nc(N)c2c(n1)N(Cc1cccc(CN3CCCC3)c1)CC(=O)N2
inactive: outcome [1] | Potency [2] | Potency [3] | Potency [4] | Potency [6]

O=C1OC(c2ccc(O)cc2)C(O)=C1Cc1ccccc1 (stereo unspecified)
inactive: Potency [2] | Potency [3] | Potency [4]

Fc1ccccc1-c1nc2ccn(Cc3ccc(-c4ccc(C(F)(F)F)cc4C(F)(F)F)nn3)cc-2n1
inactive: outcome [1] | Potency [2] | Potency [3] | Potency [4] | Potency [5] | Potency [6] | Potency [7]

Cc1onc(-c2c(Cl)cccc2Cl)c1CC(=O)NCc1ccc(OCC(F)(F)F)nc1
inactive: Potency [2] | Potency [3] | Potency [4] | Potency [5] | Potency [6]

O=C(OCC1=C[C@@H](O)[C@@H]2C=CO[C@@H](O[C@@H]3O[C@H](CO)[C@@H](O)[C@H](O)[C@H]3O)[C@H]12)c1ccc(O)cc1
active: Potency [5] 10.3 µM
inactive: outcome [8] | outcome [9] | outcome [10] | outcome [11] | outcome [12] | Potency [2] | Potency [3] | Potency [4] | Potency [6] | Potency [7] | Potency [13] | outcome [14] | Potency [15] | Potency [16] | outcome [17] | Potency [18] | max response [19] -1.45%

O=C(OC[C@H]1O[C@@H](Oc2ccccc2CO)[C@H](O)[C@@H](O)[C@@H]1O)c1ccccc1
active: Potency [5] 10.4 µM
inactive: Potency [2] | Potency [3] | Potency [4] | Potency [6]

C[C@@H]1O[C@@H](O[C@H]2[C@H](O[C@H]3[C@H](O[C@H]4CC[C@@]5(C)C(CC[C@]6(C)C5CC=C5[C@@H]7CC(C)(C)CC(=O)[C@]7(C)CC[C@]56C)[C@@]4(C)CO)O[C@H](C(=O)O)[C@@H](O)[C@@H]3O)O[C@H](CO)[C@H](O)[C@@H]2O)[C@H](O)[C@H](O)[C@H]1O (stereo partly specified)
inactive: Potency [2] | Potency [3] | outcome [4] inactive [at 11.6 µM] | activity change, negative = thiol reactive [5] 40% [at 11.5 µM] | activity, negative = inhibition [6] -0.78% [at 11.6 µM]

COC1CC(O[C@H]2CC[C@@]3(C)C(=CC[C@]4(O)C3[C@H](O)[C@@H](O)[C@]3(C)[C@@H]([C@H](C)O)CC[C@@]34O)C2)OC(C)C1OC1CC(OC)C(OC2CC(OC)C(OC3OC(C)C(OC4OC(CO)C(O)C(O)C4O)C(OC)C3O)C(C)O2)C(C)O1 (stereo partly specified)
inactive: Potency [2] | Potency [3] | activity change, negative = inhibition [4] 1.06% [at 11.6 µM] | activity change, negative = thiol reactive [5] 43.2% [at 11.5 µM] | activity, negative = inhibition [6] 0% [at 11.6 µM]

NCCCCN(Cc1nc2ccccc2[nH]1)[C@H]1CCCc2cccnc21
inactive: outcome [1] | Potency [2] | Potency [3] | Potency [4] | Potency [5] | Potency [6] | Potency [7]

OCC1=C[C@@H](O)[C@@H]2C=CO[C@@H](O[C@@H]3O[C@H](CO)[C@@H](O)[C@H](O)[C@H]3O)[C@H]12
inactive: outcome [1] | Potency [2] | Potency [3] | Potency [6] | Potency [7]

COC(=O)C1=CO[C@@H](O[C@@H]2O[C@H](CO)[C@@H](O)[C@H](O)[C@H]2O)/C(=C\CO)[C@@H]1CC(=O)OCCc1ccc(O)cc1
active: Potency [5] 6.53 µM
inactive: Potency [2] | Potency [3] | Potency [4] | Potency [6]

CCc1nn(CCO)c(CC)c1Oc1cc(C#N)cc(C#N)c1
inactive: outcome [1] | Potency [2] | Potency [3] | Potency [4] | Potency [5] | Potency [6]

CC(C)CC(NC(=O)OCc1ccccc1)C(=O)NC(CC(C)C)C(=O)NC(CCC(=O)O)C(=O)Nc1ccc2ccccc2c1 (stereo not drawn) (Cbz-Leu-Leu-Glu-βNA; configuration not given here)
inactive: Potency [2] | Potency [3] | Potency [4] | Potency [5]

CC1=C(C)C(=O)OC(C(C)C2C(O)CC3C4C5OC5C5(O)CC(OC6OC(CO)C(OC7OC(C)C(O)C(O)C7O)C(O)C6O)CC(O)C5(C)C4CCC32C)C1 (stereo unspecified)
inactive: Potency [2] | Potency [3] | Potency [4] | Potency [5] | Potency [6]

COC(=O)c1ccccc1O[C@@H]1O[C@H](CO[C@@H]2OC[C@@H](O)[C@H](O)[C@H]2O)[C@@H](O)[C@H](O)[C@H]1O
inactive: Potency [2] | Potency [3] | Potency [4]
active: Potency [5] 5.19 µM
